# High-throughput results from PubChem BioAssay.
# Shown is part of a subset that was picked to be rich in hits.
# RE007 growth inh: qHTS Assay for Inhibitors of the HIV-1 protein Vpr; S. pombe RE007 Vpr strain, BacTiter-Glo ATP luminescence, 24 h; Potency, µM (doses to about 92.2 µM), inactives show top-dose activity change, negative = less growth, actives largely listed as inhibitors; hit rate 0.21% among 360,000; AID 651644, 2012; active means well fitted falling curve with a large enough effect; inconclusive means small, poorly fitted or top-dose-only effect; inactive means no such curve, though single readings can be large or run the other way; further: potency means the concentration at half of the fitted maximal effect; on the % scale 0 is the no-effect control and ±100 the full control effect; nearly all actives have a fitted effect of over 50% in size
#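 Fission yeast strain RE007, carrying one chromosomally integrated HIV-1 vpr copy, was seeded at OD 0.01 in PMG+AL medium with 23 nL pinned compound. After 24 h at 30 °C and 99% humidity, viability was read by BacTiter-Glo luminescence.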
# Tb PYK inh: qHTS of Trypanosoma Brucei Inhibitors; hit rate 0.12% among 410,000; Potency, µM (series often up to 76.8 µM), for inactives: top-dose activity, negative = inhibition, most hits filed as inhibitors; AID 624173, 2012; TbPYK enzyme, Kinase-Glo Plus ATP luminescence, 45 min; further: potency means the concentration at half of the fitted maximal effect; on the % scale 0 is the no-effect control and ±100 the full control effect; nearly all actives have a fitted effect of over 50% in size
#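 ADP (130 uM final) triggers the TbPYK reaction after compound addition; incubation is 45 min at room temperature. Kinase-Glo Plus is then added and luminescence imaged. Normalized data are fitted to concentration-effect curves.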
# LmPK inh: qHTS Assay for Inhibitors of Leishmania Mexicana Pyruvate Kinase (LmPK). Potency, µM (doses to about 57.5 µM), inactives show at the highest dose activity change, negative = inhibition, usual class: inhibitors. purified LmPK, Kinase-Glo ATP luminescence, 1 h. hit rate 0.37% among 290,000. Q27686; further: potency means the concentration at half of the fitted maximal effect; on the % scale 0 is the no-effect control and ±100 the full control effect
# Target sequence (Q27686 whole entry, looked up): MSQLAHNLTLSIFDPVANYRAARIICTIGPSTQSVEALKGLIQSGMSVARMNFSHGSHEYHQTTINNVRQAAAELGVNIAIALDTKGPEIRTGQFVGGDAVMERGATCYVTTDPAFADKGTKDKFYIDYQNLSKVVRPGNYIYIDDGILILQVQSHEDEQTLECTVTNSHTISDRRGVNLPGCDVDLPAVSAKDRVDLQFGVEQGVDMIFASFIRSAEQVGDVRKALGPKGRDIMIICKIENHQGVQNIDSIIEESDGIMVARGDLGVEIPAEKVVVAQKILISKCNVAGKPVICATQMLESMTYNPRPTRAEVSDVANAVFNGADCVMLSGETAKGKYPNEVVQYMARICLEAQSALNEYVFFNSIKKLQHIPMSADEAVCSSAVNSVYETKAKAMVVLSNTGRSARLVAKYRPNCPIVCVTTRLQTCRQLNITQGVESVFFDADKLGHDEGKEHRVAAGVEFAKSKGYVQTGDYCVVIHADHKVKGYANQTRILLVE
#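 Pyruvate kinase activity monitored as ATP production (luciferase luminescence). Conditions: 0.1 nM enzyme, 0.5 mM PEP, 0.1 mM ADP, 1 h, RT; normalized against uninhibited and no-enzyme wells.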
# FBPA Giardia inh: qHTS Assay for Inhibitors of Fructose-1,6-bisphosphate Aldolase from Giardia Lamblia; purified Giardia FBPA; A8B2U2; Potency, µM (doses to about 59.6 µM), for inactives: at the highest dose activity, negative = inhibition, usual class: inhibitors; hit rate 0.71% among 290,000; further: potency means the concentration at half of the fitted maximal effect; on the % scale 0 is the no-effect control and ±100 the full control effect; nearly all actives have a fitted effect of over 55% in size
#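 40 nM FBPA preincubated 10 min at RT with compound (up to 57.5 uM final), then substrate plus GAPDH/TPI/NAD/arsenate coupling and diaphorase/resazurin added. Fluorescence read after 20 min at RT, 525/598 nm.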
# Shiga inhibitor: A qHTS for Small Molecule Inhibitors of Shiga Toxin; inhibition, % at 38.7 µM; Vero cells, Shiga toxin protein synthesis inhibition reporter; AID 2315, 2010; hit rate 9.2% among 290,000; in the data active means inhibition mostly above about 28%, no sharp cut-off; inactive means mostly below about 43%; further: 0% is about no effect
# Cycloheximide cs: Cycloheximide Counterscreen for Small Molecule Inhibitors of Shiga Toxin; cell reporter, cycloheximide protein synthesis inhibition counterscreen; max response, %; hit rate 12% among 300,000; AID 2314, 2010; in the data active means max response mostly above about 13%, no sharp cut-off; inactive means mostly below about 14%; further: read at 38.3 µM for the half of the compounds with a filed dose; 0% is about no effect
# * = called active by the depositor; ? = inconclusive; nt = no result given; + = active, no number; [ ] = another dose, or the depositor's remark. Unless noted, the call rests on the fitted dose curve; in most records, active means well fitted curve in the direction sought with a large enough effect; inconclusive means small, poorly fitted or top-dose-only effect, or another doubt; inactive means no such curve, though single readings can be large; an effect the other way counts as inactive or inconclusive.
SMILES,RE007 growth inh,Tb PYK inh,LmPK inh,FBPA Giardia inh,Shiga inhibitor,Cycloheximide cs
CCCc1nn(C)c(C(=O)Nc2cccc(CC)c2)c1Cl,-15%,-1%,-7%,-3%,+,18*
CCn1c(/C=C\c2ccccc2C)nc2ccccc2c1=O,-11%,6%,10%,-3%,82*,23*
COc1ccc(C(CC(=O)Nc2ccccn2)N2Cc3ccccc3C2=O)cc1 (configuration not stated),0%,1%,0%,0%,88*,30*
COc1ccc(-c2csc(NC(=O)c3ccccc3NS(=O)(=O)c3ccc(F)c(F)c3)n2)cc1,4%,4%,4%,-7%,2,-3
CC(=O)Nc1ccc(NC(=O)CSc2cn(CC(=O)N3CCOCC3)c3ccccc23)cc1,-6%,-2%,6%,22%,-7,2
CCOC(=O)CC1CCCCN1C(=O)c1ccc2nc(CCOC)oc2c1 (configuration not stated),-12%,1%,3%,nt,10,24
CC(CNC(=O)c1cccnc1)NC(=O)c1cccnc1 (configuration not stated),nt,3%,nt,nt,nt,nt
Cc1ccc(Cl)cc1NC(=O)C(C)n1nnc2sc3c(c2c1=O)CCCC3 (configuration not stated),nt,-2%,nt,nt,nt,nt
C/C(=N\NC(=S)NCc1ccccc1)c1ccco1,-11%,-12%,-1%,-1%,37*,19*
CCC(CC)C(=O)Nc1cccc(-c2nc3cccnc3s2)c1C,nt,-2%,nt,nt,nt,nt
CCNC(=O)c1cnc2sc(N3CCC(C)CC3)nn2c1=O,nt,-1%,nt,nt,nt,nt
CC(C)C(=O)Nc1cccc(NC(=S)NC(=O)c2ccc([N+](=O)[O-])cc2)c1,-6%,1%,-2%,nt,54,15
COc1ccc(-n2c(=O)c3c4c(sc3n3c(SC(C)C)nnc23)COC(C(C)C)C4)cc1 (configuration not stated),nt,5%,nt,nt,nt,nt
O=C(OCC(=O)c1ccco1)c1ccc2ncsc2c1,18%,-29%,-2%,10%,58,29*
Cc1ccc(CSCC(=O)NCc2ccc(F)cc2)cc1,3%,1%,2%,1%,-1,16
O=C(NCc1ccc(Cl)cc1)NC1COc2ccccc2C1 (configuration not stated),nt,-2%,nt,nt,nt,nt
C=CCC(=O)NC1CC(C)(C)Cc2c1cnn2-c1ccc(C)cc1 (configuration not stated),-7%,5%,7%,5%,31,5
Cc1ccc(OCC(=O)N2CCc3ccccc32)cc1,-17%,-6%,-14%,-4%,84*,76*
Cc1ccc(C(=O)NC2CCCCCC2)cc1N1CCCC1=O,2%,1%,-2%,9%,14,23*
Cc1nn(C(=O)COc2ccccc2)c(C)c1Sc1ccccc1,nt,0%,nt,nt,nt,nt
O=C(N=C1c2ccccc2CN1c1ccc(F)c(Cl)c1)c1cccnc1Cl,nt,nt,-17%,-4%,77*,70*
O=C(CSc1ncn[nH]1)Nc1nnc(-c2ccccc2)s1,1%,-3%,-2%,8%,91*,67*
CCN1CCN(C(=O)c2cnn(-c3ccc(F)cc3F)c2C2CCN(C(=O)OC(C)(C)C)CC2)CC1,nt,-3%[15.4 µM],nt,nt,nt,nt
COc1ccc(C(=O)NCC(=O)N2CCNC(=O)C2)cc1OC,4%,-4%,1%,1%,-4,4
O=c1[nH]c(=S)n(C2CC2)c(O)c1/C=N/Nc1cccc2ccccc12,-22%,-7%,-2%,?,72*,25*
CCOC(=O)C1CCCN(C(=O)CSCc2ccccc2)C1 (configuration not stated),-10%,-3%,7%,1%,52*,44*
CC(C)(C)N1C(=O)[C@H]2[C@@H]3[C@H](O)C=CC(=O)[C@H]3CC[C@H]2C1=O,nt,nt,nt,1%[12.9 µM],nt,nt
CC(=O)c1cccc(NC(=O)c2c(C)nn(-c3ccc(F)cc3)c2-n2cccc2)c1,nt,-4%,nt,nt,nt,nt
Cc1nc2sc(-c3ccccc3)cc2c(=O)[nH]1,-17%,-13%,?,4%,40,19*
